HP1b chromo inh = HTS for Inhibitors of HP1-beta Chromodomain Interactions with Methylated Histone Tails; AlphaScreen HP1-beta / biotin-H3K9me3 peptide binding; Potency, µM (series often up to 114 µM), hits mostly inhibitors; 0.56% of 390,000 active; note: nearly all actives have a fitted effect of over 70% in size
Target sequence (P83916 whole entry, looked up): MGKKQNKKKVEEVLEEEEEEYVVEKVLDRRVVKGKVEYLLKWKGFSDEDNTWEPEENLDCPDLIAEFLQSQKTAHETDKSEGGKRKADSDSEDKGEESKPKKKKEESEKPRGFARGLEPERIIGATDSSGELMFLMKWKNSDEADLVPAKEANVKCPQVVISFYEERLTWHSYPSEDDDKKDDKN
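Compound inhibition of the preformed complex between 50 nM HP1-beta and 50 nM biotinylated H3K9me3 peptide was read by AlphaScreen. Buffer was PBS pH 7.4 with 0.01% Tween-20. Incubations ran 30 min at room temperature, with 10 ug/mL donor/acceptor beads.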
JMJD2A Tudor inh = qHTS Assay for Inhibitors of JMJD2A-Tudor Domain | Potency, µM (titrated, usually from 114 µM), actives largely listed as inhibitors | 4.4% of 390,000 active | AID 504339, 2011 | Lysine-specific demethylase 4A (Homo sapiens), O75164 | AlphaScreen JMJD2A-Tudor / H3K4me3 peptide binding; note: nearly all actives have a fitted effect of over 50% in size
G9a block = qHTS Assay for Inhibitors of Histone Lysine Methyltransferase G9a; Histone-lysine N-methyltransferase EHMT2 (Homo sapiens), Q96KQ7; G9a H3K9 monomethylation, AlphaScreen, 2 h; Potency, µM (highest dose often 102 µM), hits mostly inhibitors; 8.8% of 350,000 active; AID 504332, 2011; note: nearly all actives have a fitted effect of over 75% in size
Target sequence (Q96KQ7 913-1193 limits assumed): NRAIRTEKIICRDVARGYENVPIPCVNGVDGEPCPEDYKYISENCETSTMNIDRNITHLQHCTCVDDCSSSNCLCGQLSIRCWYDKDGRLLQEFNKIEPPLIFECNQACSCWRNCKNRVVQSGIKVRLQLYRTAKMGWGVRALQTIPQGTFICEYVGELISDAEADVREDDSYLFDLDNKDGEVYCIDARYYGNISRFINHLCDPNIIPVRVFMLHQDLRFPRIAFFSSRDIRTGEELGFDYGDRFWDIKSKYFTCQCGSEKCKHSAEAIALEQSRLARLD
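Quantitative HTS format: methyltransferase activity on a biotin-tagged H3K9 peptide is measured by AlphaScreen, using a rabbit anti-monomethyl-H3K9 antibody with streptavidin donor and anti-IgG acceptor beads. Final levels are 20 nM enzyme, 500 nM peptide, 20 uM SAM; 2 h RT.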
L3MBTL1 block = qHTS Assay for the Inhibitors of L3MBTL1. AID 485360, 2010. Potency, µM (highest dose often 57.1 µM), hits mostly inhibitors. 0.66% of 230,000 active. AlphaScreen L3MBTL1–H3K9me1 peptide binding; note: nearly all actives have a fitted effect of over 60% in size
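L3MBTL1 (50 nM) pre-complexed 30 min with biotinylated H3(1-15)K9me1 peptide (75 nM), then compounds added for 30 min at room temperature; AlphaScreen streptavidin donor/nickel chelate acceptor beads (10 ug/mL final) read after 30 min dark incubation.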
Sfp PPTase inh = qHTS Assay for Inhibitors of Bacillus subtilis Sfp phosphopantetheinyl transferase (PPTase). 4'-phosphopantetheinyl transferase ffp (Bacillus subtilis), Q9F4F7. Potency, µM, usual class: inhibitors. Biochemical Sfp PPTase activity, qHTS. 3.5% of 310,000 active;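 note: the enzyme is Sfp with the accession as filed and its product quenches rhodamine fluorescence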
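Reaction rates are the 30-min fluorescence difference (ex 525, em 598 nm) in wells containing 15 nM Sfp, 5 uM rhodamine-CoA and 12.5 uM BHQ-2-YbbR at pH 7.6 with 10 mM MgCl2.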
BAZ2B block = qHTS Assay for Inhibitors of BAZ2B; Bromodomain adjacent to zinc finger domain protein 2B (Homo sapiens), Q9UIF8; AlphaScreen BAZ2B-H3K14Ac peptide displacement; 4.4% of 360,000 active; Potency, µM (doses to about 114 µM), most hits filed as inhibitors; note: nearly all actives have a fitted effect of over 60% in size
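AlphaScreen luminescence quantifies BAZ2B engagement of H3K14Ac peptide; the protein and biotinylated peptide are both at 50 nM final, buffer PBS pH 7.4 with 0.01% Tween-20, all steps at room temperature.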
Hits are given with their value; . = inactive; ? = inconclusive; / = no result given; ! = not confirmed by another sample; [ ] = remark or other dose. Only some compounds are listed: those with a hit (about 12% of all), similar ones and a draw of the others. Calls come from the whole dose curve; as a rule, active = well fitted curve in the direction sought with a large enough effect; inconclusive = small, poorly fitted or top-dose-only effect, or another doubt; inactive = no such curve, though single readings can be large; an effect the other way counts as inactive or inconclusive.

SMILES	HP1b chromo inh	JMJD2A Tudor inh	G9a block	L3MBTL1 block	Sfp PPTase inh	BAZ2B block
CN1CCN(C2CC(=O)N(c3ccc4c(c3)OCCO4)C2=O)CC1 (stereo not given)	.	?	44.7µM	/	.	?
CCNc1ncc2nc(-c3ccc(Cl)cc3)c(=O)n(C3CC3)c2n1	/	/	.[12.7 µM]	/	.	/
CCOc1ccccc1NS(=O)(=O)c1ccc2c(c1)oc(=O)n2C	.	.	.	/	/	.
COc1ccc(NC(=O)C2(c3cccs3)CCOCC2)cc1	.	.[11.4 µM]	.	.	.	.
CCN1CCc2nc3sc(C(=O)N4CCc5ccccc5C4)c(N)c3cc2C1	.	79µM	20µM	/	45µM	?
COCCNC(=O)[C@H](C)/C=C(\c1cccnc1)C(NC(=O)OCc1ccccc1)c1ccc(C(=O)OC)cc1 (stereo not given in full)	/	/	/	/	.	/
Cc1ccc(NC(=O)Cc2n[nH]c(=S)n2C)cc1	.	8.9µM	?	/	.	.
COc1ccc(CCNC(=O)c2ccc(OCC(=O)N3CCOCC3)c(OC)c2)cc1OC	.	.	/	/	.	.
O=C(c1cc2ccc3cccnc3c2[nH]1)N1CCCCC1	.	.	.	/	/	.
Cc1ccc(NC(=S)N(CCN2CCCCC2)Cc2ccco2)cc1Cl	.	.	50µM	/	.	.
C=CCOc1cccc(C2C(C(=O)c3cc4ccccc4o3)=C(O)C(=O)N2c2cc(C)on2)c1 (stereo not given)	.	?	40µM	/	.	.
Cc1ccc(N=Nc2[nH]c3ccccc3c2O)cc1	.	?	14.1µM	.	.	56.2µM
Cc1cc(C(=O)OCC(=O)Nc2ccccc2C(F)(F)F)on1	.	.	/	.	/	/
Cc1ccc(N/N=C/c2ccc(N3CCOCC3)cc2)cc1C	79µM	40µM	2.5µM	.	?	?
N#Cc1cccc(OC2=NS(=O)(=O)c3ccccc32)c1	/	35µM	/	/	/	/
C/C=C(/C)C(=O)Nc1cccc(C2=NOC3(C2)C[C@@H](C(N)=O)N(C(=O)CC(c2ccccc2)c2ccccc2)C3)c1 (stereo not given in full)	.	.	.	/	.	.
CCc1ccccc1S(=O)(=O)Cc1ccc(C(=O)NCCc2ccc(Cl)cc2)o1	.	.	.	/	/	.
COCCSc1nnc(NC(=O)C2CC(=O)N(CCc3ccc(F)cc3)C2)s1 (stereo not given)	.	.	?	/	.	.
CC(=O)C1=C(O)C(=O)N(Cc2cccnc2)C1c1ccc(C(C)C)cc1 (stereo not given)	.	.	56µM	.	.	.
CCOC(=O)c1ccc(Nc2nc3nonc3nc2Nc2cccc(C)c2C)cc1	.	?	.	/	/	22µM
CN1CCN(CCCN2c3ccccc3Sc3ccc(Cl)cc32)CC1	?	45µM	16µM!	?	?	20µM
O=C(NC(=S)Nc1nc2c(s1)CSc1ccccc1-2)c1ccccc1	.	.	3.5µM	/	45µM	?
COc1cccc(-c2nn3c(-c4ccccn4)nnc3s2)c1	.	79µM	.	?	.	.
N#CC1=C(N)C2=CCCC[C@H]2[C@H](c2ccccc2)C1(C#N)C#N	.	.	?	.	.	.
CN(C)C(=O)c1ccc(-c2nccc(-n3ccnc3)n2)cc1	/	/	.[0.501 µM]	/	.	/
SMILES	HP1b chromo inh	JMJD2A Tudor inh	G9a block	L3MBTL1 block	Sfp PPTase inh	BAZ2B block
Cc1ccccc1OCC(=O)Nc1ccc(N2CCN(C(=O)c3ccco3)CC2)cc1	.	?	?	/	.	?
O=C(CC(C(=O)O)c1ccc(Cl)cc1)c1ccccc1 (stereo not given)	.	.	.	.	.	.
Clc1ccc(CSc2nnc(-c3ccccn3)n2Cc2ccco2)c(Cl)c1	.	?	50µM	.	50µM	.
CC1(C)CC(=O)C(C(C2=C(O)CC(C)(C)CC2=O)c2ccc(Br)s2)C(=O)C1 (stereo not given)	.	.	?	.	20µM	.
C=Cc1c(C)c2cc3nc(cc4[nH]c(cc5nc(cc1[nH]2)C(C)=C5CCC(=O)O)c(CCC(=O)OC)c4C)[C@@]1(C)C3=CC=C(C(=O)OC)[C@H]1C(=O)OC (tested in a mixture with another compound)	/	/	.[12.7 µM]	/	?	/
O=C(Nc1nnc(-c2ccco2)o1)c1cccc(N2C(=O)CCC2=O)c1	.	4.47µM	15.8µM	.	.	22.4µM
COc1cc(-c2nnc(SCC(=O)NC3CCCC3)n2C)cc(OC)c1O	.	.	79.4µM	/	.	.
Cc1ccc(CSCCC(=O)NCc2ccc(F)cc2Cl)cc1	.	.	.	/	/	.
CC1=NN(c2ccc(C)cc2)C(=O)/C1=C/c1ccc(-c2cc([N+](=O)[O-])ccc2O)o1	31.6µM	31.6µM	/	31.6µM	.	.
CC(C)[C@H](NC(=O)c1ccc(Cl)cc1)C(=O)OCC(=O)N1CCN(c2ccccc2)CC1	.	.	/	.	/	/
COC(=O)c1sccc1NC(=O)c1cc(-c2ccc(C)cc2)nc2ccccc12	.	.	/	.	.	.
c1cc(CN2CCCNCCNCCCNCC2)ccc1CN1CCCNCCNCCCNCC1	/	/	/	/	.	/
C=CCSC1=C(C#N)C(c2ccccc2OCC)C(C#N)C(=O)N1 (stereo not given)	.	.	44.7µM	.	35.5µM	.
CC(=O)Nc1nnc(SCc2ccc(C(=O)Nc3ccccc3F)cc2)s1	.	.	45µM	/	.	.
Cc1ccccc1C(=O)Nc1ccnn1C1CCN(C(C)Cc2ccccc2F)CC1 (stereo not given)	.	.	.	/	.	.
Cc1ccc(C)c(NC(=O)CSc2nnc(-c3cc(C)[nH]n3)n2N)c1	.	.	.[0.0925 µM]	/	.	.
COc1ccc(OC)c(-c2nc(C(=O)NCCCN3CCOCC3)cc3c2[nH]c2ccccc23)c1	.	?	.[12.7 µM]	/	.	50µM
COc1ccc(-n2nc(C(=O)NCCCN3CCOCC3)c3ccccc3c2=O)c(OC)c1	.	56µM	.	/	.	.
CC(C)(C)c1ccc(C(=O)Nc2ncn[nH]2)cc1	.	.	?	.	.	?
COc1ccc(/C=C(/NC(=O)c2ccccc2)C(=O)NCCCn2ccnc2)cc1OC	.	.	.	/	.	.
Sc1nnc(-c2ccc(Cl)cc2)n1Cc1ccccc1	.	.	.[12.7 µM]	.	/	.
CC(=O)OCCNc1cc(N2CCN(C)CC2)c2noc3c2c1C(=O)c1ccccc1-3	.	50.1µM	?	?	.	39.8µM
Cc1cc2c(cc1S(=O)(=O)NCc1ccccc1)OCC(=O)N2	.	.	.	.	.	.
C=CCNC(=S)N/N=C/c1ccc(-c2cc(Cl)ccc2Cl)o1	.	.	.	.	.	.
COC(=O)C/C=C/[C@@H](C)[C@H](NC(=O)OCC(Cl)(Cl)Cl)c1cccc(OC)c1	/	/	/	/	.	/
CC1=NN(c2ccc([N+](=O)[O-])cc2)C(=O)C1[N+](=O)[O-] (stereo not given)	/	/	/	/	.	/
COc1ccc(-c2cn3cc(Cl)ccc3n2)cc1OC	.	.	79.4µM	.	.	?
C=CCNc1nc2c3ccccc3n(C(C)=O)c2s1	.	?	32µM	.	79µM	?
COC(=O)c1ccc2c(=O)n(CCCCCC(=O)NCc3ccc(OC)cc3)c(=O)[nH]c2c1	.	.	.	/	/	.
